Our source for the growth values is PubChem BioAssay (NCI).

Among the test systems are NCI-H23 lung; NCI-H226 lung; NCI-H322M lung; HOP-62 NSCLC; NCI-H460 lung; NCI-H522 lung; A549/ATCC NSCLC; 786-0 renal; DU-145 prostate; K-562 leukemia; MDA-MB-231 breast; RXF 393 renal; SF-268 CNS; SF-539 CNS; UACC-257 melanoma; M14 melanoma; HCT-15 colon; MALME-3M melanoma; SF-295 CNS.
What all share (experiment): NCI-60 one-dose screen, 48 h (100 = growth as untreated, 0 = no growth, -100 = all killed)
Details in all cases: 10 µM unless noted

Structures are written as SMILES. The panel holds about 83,000 compounds, 20% with a hit somewhere; the sample as a whole holds those more often.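 A percent growth of 40 corresponds to 60% growth inhibition; 0 means no net growth; -100 means all cells died. Active threshold: below 10.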 A number with no mark means an inactive call. Active and inactive are the calls of the source.

`C=C(C)[C@H]1CC/C(C)=C/CC[C@]2(C)O[C@H]2CC/C(C=O)=C\C1O` (some centres not stated): the growth in the assay with NCI-H23 lung is 112%; in the assay on NCI-H226 lung, 106%; in the assay on NCI-H322M lung it was 111%; in the assay with HOP-62 NSCLC, 105%; with NCI-H460 lung it was 104%; in the assay with NCI-H522 lung, 113%. For the same molecule, the growth in the assay on A549/ATCC NSCLC was 108%; in the assay on 786-0 renal it was 115%; in the assay with DU-145 prostate it was 106%; in the assay with K-562 leukemia, 124%; in the assay on MDA-MB-231 breast, 92.4%; with RXF 393 renal, 111%. Moreover, the growth in the assay on SF-268 CNS was 106%; in the assay with SF-539 CNS, 106%; in the assay with UACC-257 melanoma, 154%; with M14 melanoma it was 115%; with HCT-15 colon it was 118%.
Regarding `CCn1c2ccccc2c2ccc(C(C)=O)cc21`, the growth is 101% in the assay on NCI-H23 lung; 91.8% in the assay on NCI-H226 lung; 126% in the assay with NCI-H322M lung; 103% in the assay on HOP-62 NSCLC; 108% in the assay with NCI-H460 lung; 96.6% in the assay with NCI-H522 lung. In addition, the growth in the assay with A549/ATCC NSCLC was 103%; in the assay on 786-0 renal, 102%; in the assay with DU-145 prostate, 93.5%; with MALME-3M melanoma it was 113%; with MDA-MB-231 breast, 114%; in the assay with RXF 393 renal it was 105%. The growth was 90.8% with SF-268 CNS; 116% in the assay on SF-295 CNS; 96.5% in the assay with SF-539 CNS; 108% in the assay on UACC-257 melanoma; 105% with M14 melanoma; 107% in the assay with HCT-15 colon.
As to `NC(N)=N/N=C(/c1ccccc1)c1ccc(Cl)cc1`, the growth with NCI-H23 lung is 83.9%; in the assay on NCI-H226 lung, 88.8%; with NCI-H322M lung, 57.7%; in the assay with HOP-62 NSCLC it was 85%; with NCI-H460 lung it was 52.3%; in the assay with NCI-H522 lung, 59.5%. For the same molecule, the growth with A549/ATCC NSCLC was 68.3%; in the assay on 786-0 renal it was 69.1%; in the assay on DU-145 prostate, 83%; with K-562 leukemia, 42.5%; with MALME-3M melanoma, 115%; in the assay on MDA-MB-231 breast, 105%. Further, the growth in the assay with RXF 393 renal is 94.9%; in the assay with SF-268 CNS, 62.2%; in the assay on SF-539 CNS, 93.3%; with UACC-257 melanoma, 38.4%; in the assay on M14 melanoma, 59.6%; with HCT-15 colon it was 56.6%.
`O=C(C(=O)N1CCOCC1)c1ccc(OC2OC(CO)C(O)C(O)C2O)cc1` (configuration not stated): the growth with NCI-H23 lung was 106%; in the assay with NCI-H226 lung it was 107%; in the assay on NCI-H322M lung, 115%; with HOP-62 NSCLC it was 107%; in the assay on NCI-H460 lung, 110%; in the assay on NCI-H522 lung, 79.9%. The growth is 107% in the assay on A549/ATCC NSCLC; 103% in the assay with 786-0 renal; 125% in the assay on DU-145 prostate; 129% with MALME-3M melanoma; 107% with MDA-MB-231 breast; 112% in the assay on RXF 393 renal. Moreover, the growth with SF-268 CNS is 115%; with SF-295 CNS it was 115%; in the assay with SF-539 CNS it was 96.3%; in the assay on UACC-257 melanoma, 96.5%; in the assay with M14 melanoma it was 102%; in the assay with HCT-15 colon, 104%.
Consider `O=C1Cc2cc(CCN3CCN(CCOCCO)CC3)c(Cl)cc2N1Cc1ccc(-c2ccccc2-c2nn[nH]n2)cc1`, for which the growth in the assay on NCI-H23 lung is 85.8%; with NCI-H226 lung it was 81.8%; in the assay on NCI-H322M lung, 108%; in the assay on HOP-62 NSCLC, 91.6%; with NCI-H460 lung, 90%; in the assay on NCI-H522 lung, 79.4%. The growth in the assay with A549/ATCC NSCLC is 87.1%; in the assay on 786-0 renal, 86.8%; in the assay with DU-145 prostate, 117%; with MALME-3M melanoma, 91.8%; in the assay on MDA-MB-231 breast, 92.1%; in the assay with RXF 393 renal it was 113%. Also, the growth with SF-268 CNS was 117%; with SF-295 CNS it was 93.5%; in the assay on UACC-257 melanoma, 81.4%; in the assay with M14 melanoma, 92.6%; in the assay on HCT-15 colon it was 86.6%.
Take `Cc1nn(-c2ccccc2)c2nc3c(nc12)C(=O)CCC3`: the growth with NCI-H23 lung was 80.4%; in the assay on NCI-H226 lung, 107%; in the assay with NCI-H322M lung, 93.1%; in the assay on HOP-62 NSCLC, 92.9%; in the assay on NCI-H460 lung it was 104%; in the assay with NCI-H522 lung, 74%. The growth was 92.9% with A549/ATCC NSCLC; 88.5% in the assay on 786-0 renal; 104% in the assay on DU-145 prostate; 98% in the assay with MALME-3M melanoma; 108% with MDA-MB-231 breast; 116% in the assay with RXF 393 renal. Besides, the growth with SF-268 CNS was 103%; with UACC-257 melanoma it was 99.8%; in the assay with M14 melanoma, 106%; with HCT-15 colon, 88.5%.
`CC(C)[C@]12O[C@H]1[C@@H]1O[C@]13[C@]1(O[C@H]1C[C@H]1C4=C(CC[C@@]13C)C(=O)OC4)[C@@H]2OC(=O)CN(C)C`: the growth in the assay on NCI-H23 lung is -19.4% (active); in the assay on NCI-H226 lung, 10.6%; in the assay on NCI-H322M lung it was -7.07% (active); with HOP-62 NSCLC, 19.2%; in the assay with NCI-H460 lung it was 0.675% (active); in the assay with NCI-H522 lung it was -41.8% (active). Also, the growth in the assay with A549/ATCC NSCLC was 18.4%; in the assay on 786-0 renal, 12.9%; in the assay with DU-145 prostate, 3.28% (active); in the assay with MALME-3M melanoma, -45.2% (active); in the assay on MDA-MB-231 breast it was 27.8%; in the assay with RXF 393 renal, -61.9% (active). Moreover, the growth in the assay with SF-268 CNS is -10.2% (active); in the assay with SF-295 CNS it was -27.6% (active); in the assay on SF-539 CNS it was -23% (active); in the assay with UACC-257 melanoma, -2.52% (active); with M14 melanoma, -74.2% (active); in the assay with HCT-15 colon it was 9.18% (active).
For the molecule `COc1cc2cn3c4ccc(O)cc4nc(N)c3c2cc1OC`, the growth in the assay with NCI-H23 lung was 0.98% (active); in the assay on NCI-H226 lung it was 25.7%; in the assay with NCI-H322M lung, 28.7%; in the assay on HOP-62 NSCLC it was 11.9%; with NCI-H460 lung it was 1.19% (active); in the assay on NCI-H522 lung, -39.4% (active). The growth in the assay with A549/ATCC NSCLC is 18.4%; in the assay on 786-0 renal, 6.11% (active); in the assay with MALME-3M melanoma, 31.2%; in the assay with MDA-MB-231 breast, 61.6%; with RXF 393 renal, 9.93% (active); in the assay on SF-268 CNS, 20.8%. Besides, the growth in the assay with SF-295 CNS was 9.44% (active); with SF-539 CNS, -18.3% (active); with UACC-257 melanoma, 6.97% (active); in the assay with M14 melanoma, -9.75% (active); with HCT-15 colon, 31.4%.
As to `COc1cc(/C=C/c2nnc(-c3cc(-c4ccccc4)n[nH]3)o2)cc(OC)c1OC`, the growth with NCI-H23 lung is 92.6%; in the assay on NCI-H226 lung, 100%; with NCI-H322M lung, 106%; in the assay on HOP-62 NSCLC, 102%; in the assay with NCI-H460 lung, 107%; with NCI-H522 lung, 85.4%. The growth was 97.5% with A549/ATCC NSCLC; 118% in the assay on 786-0 renal; 108% in the assay with DU-145 prostate; 98.2% with K-562 leukemia; 98.3% in the assay on MALME-3M melanoma; 111% with MDA-MB-231 breast. The growth is 111% in the assay on RXF 393 renal; 105% with SF-295 CNS; 92.6% with SF-539 CNS; 105% with UACC-257 melanoma; 127% with M14 melanoma; 102% with HCT-15 colon.
